{
  "source": "ChEMBL document CHEMBL4513154",
  "about": "“CO-ADD screening of Jain University (India) compounds”",
  "key": {"Klebsiella pneumoniae": {"test_system": "Klebsiella pneumoniae", "conditions": "Concentration 32 ug.mL-1; ASSAY_TEST Inhibition of Bacterial Growth; detection method Absorption (OD600); MEDIA CAMHB; plate type 384well; NBS; CORNING #3640; time 18 hr"}, "Candida albicans": {"test_system": "Candida albicans", "conditions": "32 ug/mL"}, "Cryptococcus neoformans": {"test_system": "Cryptococcus neoformans", "conditions": "Concentration 32 ug.mL-1; ASSAY_TEST Inhibition of Fungal Growth; detection method Resazurin; Absorption (OD600-OD570); plate type 384well; NBS; CORNING #3640"}},
  "note": "Results with a measured potency or affinity are listed apart.",
  "data": [
    {"smiles": "N=C(Nc1ccccc1Cl)c1cscn1", "values": [
      {"measurement": "Inhibition", "setting": "Klebsiella pneumoniae", "result": 17.83, "unit": "%"},
      {"measurement": "Inhibition", "setting": "Candida albicans", "result": 2.14, "unit": "%"},
      {"measurement": "Inhibition", "setting": "Cryptococcus neoformans", "result": -8.23, "unit": "%"}
    ]},
    {"smiles": "N#Cc1ccccc1-c1ccc(Cn2c(-c3cscn3)nc3cc(Cl)ccc32)cc1", "values": [
      {"measurement": "Inhibition", "setting": "Klebsiella pneumoniae", "result": 8, "unit": "%"},
      {"measurement": "Inhibition", "setting": "Candida albicans", "result": -1.51, "unit": "%"},
      {"measurement": "Inhibition", "setting": "Cryptococcus neoformans", "result": -36.18, "unit": "%"}
    ]},
    {"smiles": "O=[N+]([O-])c1ccc(Cn2c(-c3cscn3)nc3ccccc32)cc1", "values": [
      {"measurement": "Inhibition", "setting": "Klebsiella pneumoniae", "result": 13.21, "unit": "%"},
      {"measurement": "Inhibition", "setting": "Candida albicans", "result": 3.4, "unit": "%"},
      {"measurement": "Inhibition", "setting": "Cryptococcus neoformans", "result": -41.75, "unit": "%"}
    ]},
    {"smiles": "CCc1ccc(-n2c(-c3sc(Nc4ccccc4)nc3N)nc3ccccc3c2=O)cc1", "values": [
      {"measurement": "Inhibition", "setting": "Klebsiella pneumoniae", "result": -7.9, "unit": "%"},
      {"measurement": "Inhibition", "setting": "Candida albicans", "result": 0.25, "unit": "%"},
      {"measurement": "Inhibition", "setting": "Cryptococcus neoformans", "result": -54.61, "unit": "%"}
    ]},
    {"smiles": "Nc1nc(Nc2ccc(Cl)cc2)sc1-c1nc2ccccc2c(=O)n1-c1ccccc1", "values": [
      {"measurement": "Inhibition", "setting": "Klebsiella pneumoniae", "result": 6.62, "unit": "%"},
      {"measurement": "Inhibition", "setting": "Candida albicans", "result": 3.78, "unit": "%"},
      {"measurement": "Inhibition", "setting": "Cryptococcus neoformans", "result": -54.18, "unit": "%"}
    ]},
    {"smiles": "Cn1c(-c2cscn2)nc2c(Cl)cccc21", "values": [
      {"measurement": "Inhibition", "setting": "Klebsiella pneumoniae", "result": -3.44, "unit": "%"},
      {"measurement": "Inhibition", "setting": "Candida albicans", "result": 4.84, "unit": "%"},
      {"measurement": "Inhibition", "setting": "Cryptococcus neoformans", "result": -43.05, "unit": "%"}
    ]},
    {"smiles": "Clc1ccc2nc(-c3cscn3)n(Cc3ccccc3)c2c1", "values": [
      {"measurement": "Inhibition", "setting": "Klebsiella pneumoniae", "result": 10.47, "unit": "%"},
      {"measurement": "Inhibition", "setting": "Candida albicans", "result": 0.38, "unit": "%"},
      {"measurement": "Inhibition", "setting": "Cryptococcus neoformans", "result": -41.97, "unit": "%"}
    ]},
    {"smiles": "N#Cc1ccccc1-c1ccc(Cn2c(-c3cscn3)nc3c(Cl)cccc32)cc1", "values": [
      {"measurement": "Inhibition", "setting": "Klebsiella pneumoniae", "result": -3.22, "unit": "%"},
      {"measurement": "Inhibition", "setting": "Candida albicans", "result": 5.26, "unit": "%"},
      {"measurement": "Inhibition", "setting": "Cryptococcus neoformans", "result": -8.16, "unit": "%"}
    ]},
    {"smiles": "Nc1nc(Nc2ccccc2)sc1-c1nc2ccccc2c(=O)n1-c1ccccc1", "values": [
      {"measurement": "Inhibition", "setting": "Klebsiella pneumoniae", "result": 11.02, "unit": "%"},
      {"measurement": "Inhibition", "setting": "Candida albicans", "result": 6.03, "unit": "%"},
      {"measurement": "Inhibition", "setting": "Cryptococcus neoformans", "result": -28.85, "unit": "%"}
    ]},
    {"smiles": "CC(C)c1ccc(Cn2c(-c3cscn3)nc3c(Cl)cccc32)cc1", "values": [
      {"measurement": "Inhibition", "setting": "Klebsiella pneumoniae", "result": 2.02, "unit": "%"},
      {"measurement": "Inhibition", "setting": "Candida albicans", "result": 2.25, "unit": "%"},
      {"measurement": "Inhibition", "setting": "Cryptococcus neoformans", "result": -5.86, "unit": "%"}
    ]},
    {"smiles": "CCc1ccc(Nc2nc(N)c(-c3nc4ccccc4c(=O)n3-c3ccc(CC)cc3)s2)cc1", "values": [
      {"measurement": "Inhibition", "setting": "Klebsiella pneumoniae", "result": 12.46, "unit": "%"},
      {"measurement": "Inhibition", "setting": "Candida albicans", "result": 3.1, "unit": "%"},
      {"measurement": "Inhibition", "setting": "Cryptococcus neoformans", "result": -48.5, "unit": "%"}
    ]},
    {"smiles": "N#Cc1ccccc1-c1ccc(Cn2c(-c3cscn3)nc3ccccc32)cc1", "values": [
      {"measurement": "Inhibition", "setting": "Klebsiella pneumoniae", "result": 13.6, "unit": "%"},
      {"measurement": "Inhibition", "setting": "Candida albicans", "result": 1.96, "unit": "%"},
      {"measurement": "Inhibition", "setting": "Cryptococcus neoformans", "result": -25.26, "unit": "%"}
    ]},
    {"smiles": "CCc1ccc(Nc2nc(N)c(-c3nc4ccccc4c(=O)n3-c3ccc(Cl)cc3)s2)cc1", "values": [
      {"measurement": "Inhibition", "setting": "Klebsiella pneumoniae", "result": 12.28, "unit": "%"},
      {"measurement": "Inhibition", "setting": "Candida albicans", "result": 0.52, "unit": "%"},
      {"measurement": "Inhibition", "setting": "Cryptococcus neoformans", "result": -34.77, "unit": "%"}
    ]},
    {"smiles": "Clc1cccc2[nH]c(-c3cscn3)nc12", "values": [
      {"measurement": "Inhibition", "setting": "Klebsiella pneumoniae", "result": 5.98, "unit": "%"},
      {"measurement": "Inhibition", "setting": "Candida albicans", "result": 15, "unit": "%"},
      {"measurement": "Inhibition", "setting": "Cryptococcus neoformans", "result": -19.67, "unit": "%"}
    ]},
    {"smiles": "Cn1c(-c2cscn2)nc2cc(Cl)ccc21", "values": [
      {"measurement": "Inhibition", "setting": "Klebsiella pneumoniae", "result": 8.32, "unit": "%"},
      {"measurement": "Inhibition", "setting": "Candida albicans", "result": 0.35, "unit": "%"},
      {"measurement": "Inhibition", "setting": "Cryptococcus neoformans", "result": -39.47, "unit": "%"}
    ]},
    {"smiles": "Nc1nc(Nc2ccccc2)sc1-c1nc2ccccc2c(=O)n1-c1ccc(Cl)cc1", "values": [
      {"measurement": "Inhibition", "setting": "Klebsiella pneumoniae", "result": -25.33, "unit": "%"},
      {"measurement": "Inhibition", "setting": "Candida albicans", "result": 3.54, "unit": "%"},
      {"measurement": "Inhibition", "setting": "Cryptococcus neoformans", "result": -43.66, "unit": "%"}
    ]},
    {"smiles": "Fc1cc(Cn2c(-c3cscn3)nc3c(Cl)cccc32)cc(C(F)(F)F)c1", "values": [
      {"measurement": "Inhibition", "setting": "Klebsiella pneumoniae", "result": -0.75, "unit": "%"},
      {"measurement": "Inhibition", "setting": "Candida albicans", "result": 3.24, "unit": "%"},
      {"measurement": "Inhibition", "setting": "Cryptococcus neoformans", "result": -8.45, "unit": "%"}
    ]},
    {"smiles": "N#Cc1ccc(Cn2c(-c3cscn3)nc3c(Cl)cccc32)cc1", "values": [
      {"measurement": "Inhibition", "setting": "Klebsiella pneumoniae", "result": -10.25, "unit": "%"},
      {"measurement": "Inhibition", "setting": "Candida albicans", "result": 4.47, "unit": "%"},
      {"measurement": "Inhibition", "setting": "Cryptococcus neoformans", "result": -42.41, "unit": "%"}
    ]},
    {"smiles": "N#Cc1ccccc1-c1ccc(Cn2c(-c3cscn3)nc3ccc(Cl)cc32)cc1", "values": [
      {"measurement": "Inhibition", "setting": "Klebsiella pneumoniae", "result": 6.08, "unit": "%"},
      {"measurement": "Inhibition", "setting": "Candida albicans", "result": 1.5, "unit": "%"},
      {"measurement": "Inhibition", "setting": "Cryptococcus neoformans", "result": -28.09, "unit": "%"}
    ]},
    {"smiles": "Clc1ccc2c(c1)nc(-c1cscn1)n2Cc1ccccc1", "values": [
      {"measurement": "Inhibition", "setting": "Klebsiella pneumoniae", "result": 12.29, "unit": "%"},
      {"measurement": "Inhibition", "setting": "Candida albicans", "result": 1.89, "unit": "%"},
      {"measurement": "Inhibition", "setting": "Cryptococcus neoformans", "result": -24.56, "unit": "%"}
    ]},
    {"smiles": "CCc1ccc(Nc2nc(N)c(-c3nc4ccccc4c(=O)n3-c3ccccc3)s2)cc1", "values": [
      {"measurement": "Inhibition", "setting": "Klebsiella pneumoniae", "result": 10.03, "unit": "%"},
      {"measurement": "Inhibition", "setting": "Candida albicans", "result": 6, "unit": "%"},
      {"measurement": "Inhibition", "setting": "Cryptococcus neoformans", "result": -53.41, "unit": "%"}
    ]},
    {"smiles": "Clc1cccc2c1nc(-c1cscn1)n2Cc1ccccc1", "values": [
      {"measurement": "Inhibition", "setting": "Klebsiella pneumoniae", "result": 10.03, "unit": "%"},
      {"measurement": "Inhibition", "setting": "Candida albicans", "result": 5.46, "unit": "%"},
      {"measurement": "Inhibition", "setting": "Cryptococcus neoformans", "result": -32.31, "unit": "%"}
    ]},
    {"smiles": "N=C(Nc1ccccc1)c1cscn1", "values": [
      {"measurement": "Inhibition", "setting": "Klebsiella pneumoniae", "result": -2.19, "unit": "%"},
      {"measurement": "Inhibition", "setting": "Candida albicans", "result": 6.13, "unit": "%"},
      {"measurement": "Inhibition", "setting": "Cryptococcus neoformans", "result": 4.1, "unit": "%"}
    ]}
  ]
}
